# Sampled rows, rich in hits. Any-hit rate of the full collection: about 3.5%.
# TEAD-YAP inh = TEAD-YAP interaction inhibition, primary screen, TEAD-YAP interaction inhibitor project, luminescence, HEK-TIYL cells. TEAD-Gal4/YAP UAS-luciferase luminescence. inhibition, % at 9.12 µM. 1.4% of 640,000 active. AID 1259422, 2018; in the data active = inhibition above about 32%;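 note: 0% = median of test compound wells and 100% = reference inhibitor wells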
# FBW7 activator = FBW7 E3 ligase activators, primary screen, biochemical, AlphaScreen, human; AID 1259310, 2017; 0.13% of 650,000 active; F-box/WD repeat-containing protein 7 (Homo sapiens), Q969H0; AlphaScreen FBW7–phospho-cyclin E peptide binding, activator screen; normalized activity (activation), % at 26.1 µM; in the data active = normalized activity above about 1.9%;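 note: purified mutant Fbw7 with reduced substrate affinity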
# MITF primary = MITF inhibitors, primary screen, biochemical, AlphaScreen, human; Microphthalmia-associated transcription factor (Homo sapiens), O75030; AlphaScreen MITF homodimerization, bead proximity signal; inhibition, % at 2.6 µM; 0.91% of 650,000 active; in the data active = inhibition above about 50%;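 note: 0% = vehicle wells with protein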
# Target sequence (O75030 whole entry, looked up): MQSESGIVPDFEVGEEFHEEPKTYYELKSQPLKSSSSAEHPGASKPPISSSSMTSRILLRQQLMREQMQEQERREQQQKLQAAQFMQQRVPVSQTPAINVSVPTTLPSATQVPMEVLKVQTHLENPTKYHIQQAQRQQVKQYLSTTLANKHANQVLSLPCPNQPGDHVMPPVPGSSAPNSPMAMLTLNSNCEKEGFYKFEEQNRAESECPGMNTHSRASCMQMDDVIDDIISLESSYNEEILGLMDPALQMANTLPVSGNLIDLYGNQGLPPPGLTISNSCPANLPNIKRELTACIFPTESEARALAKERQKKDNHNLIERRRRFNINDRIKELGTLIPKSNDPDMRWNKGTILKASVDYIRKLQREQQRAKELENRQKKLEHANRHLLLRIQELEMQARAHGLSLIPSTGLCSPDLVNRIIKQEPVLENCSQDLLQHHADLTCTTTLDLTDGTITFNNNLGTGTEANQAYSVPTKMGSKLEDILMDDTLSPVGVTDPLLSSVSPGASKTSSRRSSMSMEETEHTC
# GPR151 activ = activators of human GPR151, primary screen, cell-based, PathHunter beta-arrestin, luminescence. G-protein coupled receptor 151 (Homo sapiens), Q8TDV0. 1% of 650,000 active. activation, % at 11.2 µM. PathHunter beta-arrestin GPR151 cells; in the data active = activation above about 4.9%;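 note: 0% = median of compound wells and 100% = cells with positive control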
# MITF inh conf = MITF inhibitors, retest of hits, confirmation, biochemical, AlphaScreen, triplicate; shares compounds with MITF primary; AlphaScreen MITF homodimerization, biotin/His-MITF beads; inhibition, % at 2.6 µM; 16% of 4,700 active; AID 1259372, 2018;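 active = inhibition above a cutoff derived from the DMSO control wells, cut at about 28% in these data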;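 note: 0% = MITF dimer wells with DMSO only; inhibitors lower the bead chemiluminescence by keeping MITF from dimerizing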
# AS interf DR = AlphaScreen optical interference compounds, dose response, counter-screen, biochemical, HTS | shares compounds with MITF primary | AlphaScreen optical interference counterscreen, cell-free | IC50, µM | 6% of 480 active; call rule not given here
# AS interf ctr = AlphaScreen optical interference compounds, counter-screen for MITF inhibitor project, biochemical, triplicate; shares compounds with MITF primary; LysRS AlphaScreen counterscreen, signal interference; inhibition, % at 2.6 µM; 7.6% of 4,700 active; AID 1259376, 2018;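 active = inhibition above a cutoff derived from the DMSO control wells, cut at about 30% in these data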
# The depositor's hits bear a star; . = no result shown.
SMILES,TEAD-YAP inh,FBW7 activator,MITF primary,GPR151 activ,MITF inh conf,AS interf ctr,others
CN(C)CC(C)(C)CNC(=O)C1CCN(Cc2cccc(Br)c2)CC1,12,1,58*,0,-3,-2,
C=CCN(CC=C)CCOc1ccc(C(=O)OC)cc1,-7,0,51*,-3,-10,-7,
CC1(C)Cc2cccc(OCc3ccc(C(=O)NCc4ccncc4)cc3)c2O1,15,0,59*,2,-11,2,
CCN1C(=O)c2cccc3c(NC(=O)c4ccc(S(=O)(=O)N5CCCCCC5)cc4)ccc1c23,3,1,14,-3,.,.,
O=C(Nc1cc2ccccc2oc1=O)c1ccc(Br)cc1,-26,0,-13,0,.,.,
CN(C)CCOCCOc1ccccc1-c1ccccc1,1,0,87*,1,41*,22,AS interf DR=>6.5
COc1ccc(CCn2c(SCC(=O)NCc3ccccc3)nc3ccsc3c2=O)cc1OC,24,0,4,-1,.,.,
CCCCOCC(O)CN1CCN(C(C)=O)CC1 (stereo unspecified),5,0,28,1,.,.,
O=C(c1cccc(F)c1)N1CCN(CC2CC3C=CC2C3)CC1 (stereo unspecified),-6,0,58*,0,-23,4,
COc1ccc(C)cc1NS(=O)(=O)c1ccc2c(c1)CCC(=O)N2,3,0,73*,-1,62*,-3,AS interf DR=>6.5
CSc1cccc(C(=O)N(CCn2cccn2)c2nc3c(C)cc(C)cc3s2)c1,-7,0,95*,0,-14,-5,
O=C(NC(=S)NNC(=O)c1ccccc1O)c1cccs1,10,0,78*,1,26,100*,
Cc1cnc(Nc2cccc(N(C)C)c2)nc1NCCN(C(C)C)C(C)C,9,0,3,-1,.,.,
O=C1CC(NCCc2ccccc2)C(=O)N1c1ccc(Cl)c(Cl)c1 (stereo unspecified),-1,0,-14,0,.,.,
Cc1cc(S(=O)(=O)N2CCN(CCC(=O)O)CC2)ccc1Br,-1,0,54*,-1,-8,-1,
O=C(Nc1ccc(-c2nc3ccccc3o2)cc1)C1CCN(Cc2ccccn2)CC1,-5,0,-2,0,.,.,
CCN1CCN(CCCOc2ccc(C)cc2I)CC1,-5,0,57*,-1,6,16,
NC(=O)C1CCN(C2CC(=O)N(c3cccc([N+](=O)[O-])c3)C2=O)CC1 (stereo unspecified),-2,0,0,1,.,.,
CN1C(=O)C(O)(CC(=O)c2ccc(I)cc2)c2ccccc21 (stereo unspecified),2,0,0,2,.,.,
CCCS(=O)(=O)N1CCC(C(=O)NC)CC1,6,0,20,1,.,.,
COc1ccc(C(=O)N2CCN(Cc3cccc(Br)c3)CC2)cc1,-2,0,51*,0,6,14,
CC(C(O)c1ccccc1)N(C)CC(=O)Nc1c2c(nc3ccccc13)N(C)CC2 (stereo unspecified),-1,0,67*,0,13,27,
CCC(C)(C)n1nnnc1CN(Cc1ccccc1)Cc1cccs1,1,0,76*,-1,6,8,
O=C(CNCc1ccco1)NCc1ccc2c(c1)OCO2,1,0,67*,0,10,21,
CCN1CCN(CCCCOc2ccc(CCC(C)=O)cc2)CC1,-6,0,66*,-1,10,19,
SMILES,TEAD-YAP inh,FBW7 activator,MITF primary,GPR151 activ,MITF inh conf,AS interf ctr,others
COc1ccc(C(=O)N2CCN(Cc3ccc(Cl)cc3)CC2)cc1OC,13,0,53*,0,-4,8,
COc1ccc(OC)c(N=C(C)c2c(C)[nH]n(-c3nc4ccccc4s3)c2=O)c1,10,0,22,-10,.,.,
O=C(N/N=C/c1ccccc1O)c1ccccn1,-55,0,-39,-1,.,.,
COc1ccc(CN2CCN(Cc3ccc4c(c3)OCO4)CC2)cc1C,3,0,38,1,.,.,
CC(=O)N(C)c1ccc(NC(=O)COc2ccc(Br)cc2)cc1,3,0,-3,1,.,.,
Fc1ccc(CN2CCN(Cc3ccccn3)CC2)cc1,-52,0,70*,3,9,16,
COCCNc1nc(-c2ccccc2)nc2ccccc12,19,0,-3,0,.,.,
O=C(NCc1ccccc1)c1ccc2c(=O)n(Cc3ccccc3)c(SCc3cccc(Cl)c3)nc2c1,4,0,1,1,.,.,
O=C(NCc1cccnc1)c1ccnc(-c2cccs2)c1,9,0,51*,0,30*,-3,AS interf DR=>6.9
COc1ccc(OC)c(NC(=O)CN(C)CC(=O)Nc2ccccc2Br)c1,-6,0,74*,0,15,17,
S=C(NC1Cc2ccccc2C1)N1CCCCCC1,-20,0,-3,3,.,.,
O=C(CC(NCc1ccccn1)C(=O)O)Nc1ccc(Oc2ccccc2)cc1 (stereo unspecified),2,0,90*,2,95*,100*,
Cc1cnc(N2CCN(c3ccccc3)CC2)nc1,-11,0,-8,-1,.,.,
c1ccc(CNc2ccnc(-c3ccccc3)n2)cc1,-11,0,-8,0,.,.,
Cc1cc(C(F)(F)F)c(C#N)c(SCC(=O)O)n1,3,0,2,2,.,.,
COCCCNCCOCCOc1ccc(C)cc1[N+](=O)[O-],6,0,30,0,.,.,
NS(=O)(=O)c1ccc(N=Cc2ccc(OC(=O)c3ccccn3)cc2)cc1,-10,0,55*,-2,17,45*,
COC(=O)c1c(NC(=O)c2ccc3c(c2)OCO3)sc(C)c1C,-9,0,0,0,.,.,
Fc1ccccc1C1CCN(Cc2ccncc2)CC1,3,0,70*,0,5,12,
ClC1(Cl)CC1CNc1ncnc2sc3c(c12)CCC3 (stereo unspecified),0,0,60*,1,10,14,
CCNC(=O)/C(C#N)=C/c1ccc(Cl)c(Cl)c1,0,0,53*,1,-1,6,
CCc1ccc(CN2CCC3(CCC(CNC(=O)C(C)C)O3)CC2)cc1 (stereo unspecified),-6,0,-4,0,.,.,

# Assay outcomes: PubChem, The Scripps Research Institute Molecular Screening Center
